Screens from PubChem BioAssay.
DT40 TDP1 CPT: qHTS for Inhibitors of human tyrosyl-DNA phosphodiesterase 1 (TDP1): qHTS in cells in presence of CPT; chicken DT40 Tdp1-/-;hTDP1 cells + 20 nM CPT, ATP luminescence, 48 h; Potency, µM (titrated, usually from 46.2 µM), for the others: at the top dose activity change, negative = growth inhibition, hits mostly inhibitors; 420,000 tested, 12% active; AID 686979, 2013; note: potency is the fitted concentration of half-maximal effect; % is set by controls: 0 for no effect and ±100 for the full control effect; nearly all actives have a fitted effect of over 55% in size
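Cell growth measured by CellTiter-Glo luminescence after a minimum 48 h, 37 C compound exposure with 20 nM CPT in Tdp1-knockout DT40 cells stably expressing hTDP1, seeded 400/well; qHTS titration format.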
IL-1B inflam inh: qHTS for Inhibitors of Inflammasome Signaling: IL-1-beta AlphaLISA Primary Screen; 360,000 tested, 4.7% active; activity change, % at 57.5 µM; THP-1 LPS/ATP IL-1B secretion, AlphaLISA, 16 h; stronger effect = lower value; AID 743279, 2014; in the data active = activity change below about -50%; inconclusive = mostly about -30% to -49%; note: % is set by controls: 0 for no effect and ±100 for the full control effect
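THP-1 cells pretreated 1 hr with compounds (up to 57.5 uM final), then stimulated with LPS (250 ng/mL final) plus ATP (1.25 mM final); secreted IL-1B measured by AlphaLISA after 16 hr, decreased signal indicating inhibition.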
S-ASM inh: Inhibitors of Secretory Acid Sphingomyelinase (S-ASM): qHTS. Sphingomyelin phosphodiesterase (Homo sapiens), P17405. placental ASM, HMU-PC fluorogenic substrate, 60 min. Potency, µM (doses to about 57.5 µM), without a hit: at the highest dose activity change, negative = inhibition, usual class: inhibitors. 340,000 tested, 0.006% active; note: potency is the fitted concentration of half-maximal effect
Target sequence (P17405 47-631 limits assumed): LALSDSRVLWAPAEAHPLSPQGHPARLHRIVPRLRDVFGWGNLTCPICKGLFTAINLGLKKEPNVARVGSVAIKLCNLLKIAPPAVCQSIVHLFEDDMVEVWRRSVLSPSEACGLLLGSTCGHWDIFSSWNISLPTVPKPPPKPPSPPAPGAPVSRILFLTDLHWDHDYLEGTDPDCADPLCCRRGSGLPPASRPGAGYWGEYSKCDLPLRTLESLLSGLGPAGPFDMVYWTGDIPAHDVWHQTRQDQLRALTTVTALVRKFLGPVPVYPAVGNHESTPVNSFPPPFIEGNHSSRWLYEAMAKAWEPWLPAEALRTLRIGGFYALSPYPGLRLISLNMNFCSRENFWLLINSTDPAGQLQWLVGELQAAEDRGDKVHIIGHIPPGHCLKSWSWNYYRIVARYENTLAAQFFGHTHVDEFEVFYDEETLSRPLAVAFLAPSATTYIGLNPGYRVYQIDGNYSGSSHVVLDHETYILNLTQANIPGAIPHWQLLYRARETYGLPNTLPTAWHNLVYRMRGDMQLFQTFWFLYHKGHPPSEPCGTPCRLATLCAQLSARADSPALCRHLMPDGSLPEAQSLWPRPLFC
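qHTS format. ASM enzyme prepared from human placenta hydrolyses the fluorogenic substrate HMU-PC0 (9 uM final) over 60 min at 37 °C after a 10 min compound preincubation.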
TGFb SMAD3 inh: qHTS for Inhibitors of TGF-b; HepG2 CAGA-GFP TGF-b/SMAD3 reporter, GFP fluorescence, 18 h; TGF-beta stimulated, 500 pg/mL final; Potency, µM (doses to about 46.1 µM), for inactives: at the highest dose activity, negative = inhibition, usual class: inhibitors; 410,000 tested, 1.2% active; AID 588855, 2011; note: potency is the fitted concentration of half-maximal effect; % is set by controls: 0 for no effect and ±100 for the full control effect; nearly all actives have a fitted effect of over 65% in size
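GFP signal (ex488/em500-530) from TGF-beta-stimulated HEPG2 CAGA-GFP cells, 500 pg/mL final, 18 h at 37 degrees C in DMEM plus 1% FBS, normalized to unstimulated and DMSO-stimulated controls.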
DT40 TDP1 no CPT: qHTS for Inhibitors of human tyrosyl-DNA phosphodiesterase 1 (TDP1): qHTS in cells in absence of CPT. DT40 Tdp1-/- hTDP1 cells, no CPT, ATP luminescence, 48 h. Potency, µM (series often up to 46.2 µM), without a hit: at the highest dose activity change, negative = growth inhibition, actives largely listed as inhibitors. 420,000 tested, 15% active. AID 686978, 2013; note: potency is the fitted concentration of half-maximal effect; % is set by controls: 0 for no effect and ±100 for the full control effect; nearly all actives have a fitted effect of over 55% in size
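Stably hTDP1-transfected Tdp1-null chicken DT40 cells were treated with library compounds minus camptothecin and grown for at least 48 hr at 37 °C, after which cellular ATP was quantified by luminescence.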
HepG2 tox-1: qHTS for Inhibitors of TGF-b: Cytotox Counterscreen | HepG2 CAGA-GFP viability, ATP luminescence, 18 h | Potency, µM (doses to about 46.1 µM), without a hit: at the top dose activity change, negative = cytotoxicity, actives largely listed as cytotoxic | 410,000 tested, 0.76% active; note: potency is the fitted concentration of half-maximal effect
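HepG2 CAGA-GFP cells (1000/well, DMEM with 1% FBS) received compound, then TGF-beta at 500 pg/mL final, and were incubated 18 hours at 37 degrees C. Viability was read by CellTiter-Glo luminescence. Media-only wells were set as complete cell-killing and DMSO as no toxicity.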
TGFb CAGA inh: qHTS for Inhibitors of TGF-b: Confirmation of Cherry Picks | shares compounds with TGFb SMAD3 inh | HepG2 CAGA-GFP TGF-b reporter, GFP fluorescence, 18 h; cells stimulated with TGF-beta, 500 pg/mL | Potency, µM (highest dose often 46.1 µM), inactives show at the top dose activity, negative = inhibition, hits mostly inhibitors | 1,600 tested, 63% active; note: potency is the fitted concentration of half-maximal effect; % is set by controls: 0 for no effect and ±100 for the full control effect; nearly all actives have a fitted effect of over 65% in size
HepG2 tox-2: qHTS for Inhibitors of TGF-b: Cytotox Counterscreen for Cherry Picks. shares compounds with TGFb SMAD3 inh. HepG2 CAGA-GFP viability, ATP luminescence, 18 h; cells stimulated with TGF-beta, 500 pg/mL. Potency, µM (doses to about 46.1 µM), inactives show top-dose activity, negative = cytotoxicity, actives largely listed as inhibitors. 1,600 tested, 27% active; note: potency is the fitted concentration of half-maximal effect; % is set by controls: 0 for no effect and ±100 for the full control effect; nearly all actives have a fitted effect of over 70% in size
TGFb CCL64 inh: qHTS for Inhibitors of TGF-b: CCL64 Cells Orthogonal Assay for Cherry Picks; 1,600 tested, 41% active; Potency, µM (doses to about 46.1 µM), for the others: at the highest dose activity, negative = inhibition, hits mostly inhibitors; shares compounds with TGFb SMAD3 inh; AID 720536, 2013; CCL64 CAGA-GFP reporter, TGF-b stimulated, GFP fluorescence, 18 h; note: potency is the fitted concentration of half-maximal effect; nearly all actives have a fitted effect of over 65% in size
TGFb COP inh: qHTS for Inhibitors of TGF-b: Hit Validation in HepG2 Cells using COP promoter; Potency, µM (series often up to 46.1 µM), for the others: at the highest dose activity, negative = inhibition, actives largely listed as inhibitors; 1,600 tested, 3% active; shares compounds with TGFb SMAD3 inh; AID 720537, 2013; HepG2 COP-GFP TGF-b reporter, GFP fluorescence, 18 h; cells stimulated by added recombinant TGF-beta; note: potency is the fitted concentration of half-maximal effect; nearly all actives have a fitted effect of over 70% in size
* = called active by the depositor; ? = inconclusive; · = no result given; ! = not active in a repeat. Rows were chosen to be rich in hits. Some 19% of all compounds tested hit in one or more screens of this group. Unless noted, calls come from the whole dose curve; as a rule, active = well fitted curve in the direction sought with a large enough effect; inconclusive = small, poorly fitted or top-dose-only effect, or another doubt; inactive = no such curve, though single readings can be large; an effect the other way counts as inactive or inconclusive.

SMILES | DT40 TDP1 CPT | IL-1B inflam inh | S-ASM inh | TGFb SMAD3 inh | DT40 TDP1 no CPT | HepG2 tox-1 | TGFb CAGA inh | HepG2 tox-2 | TGFb CCL64 inh | TGFb COP inh
CCS(=O)(=O)c1ncc(Cl)c(C(=O)Nc2ccc(S(=O)(=O)N3CCC(C)CC3)cc2)n1 | 1.8µM* | -104* | 2% | 4.5µM* | 2.6µM* | 1.8µM* | 4.6µM* | 4.6µM* | 2.1µM* | 9.2µM*
CCOC(=O)c1ccc(NC(=O)c2nc(S(=O)(=O)Cc3ccccc3)ncc2Cl)cc1 | 0.46µM* | -105* | -3% | 3.5µM* | 1.3µM* | 6.3µM*! | 4.6µM* | 6.5µM* | 2.3µM* | 13µM*
CCN(CC)CCn1c2c(c(SCC(=O)Nc3cccc(C(C)=O)c3)nc1=O)CCCC2 | ? | -3 | 0% | 1% | ? | -47% | · | · | · | ·
O=C(Cc1csc(NC(=O)Nc2ccc(Cl)cc2)n1)NC1CCCC1 | ? | -53* | -5% | 11µM* | ? | -23% | 16µM* | -28% | ? | 23%
CN(c1ccccc1)S(=O)(=O)c1ccc(NC(=O)c2nc(S(C)(=O)=O)ncc2Cl)cc1 | 0.65µM* | -96* | -1% | 5.6µM* | 0.58µM* | 5.6µM* | 2.9µM* | 4.1µM* | 1.8µM* | 6.5µM*
COc1ccc(-n2c(=O)c(-c3cccc(C#N)c3)nc3cnc(N4CCNCC4)nc32)cc1 | 4% | · | · | · | -15% | · | · | · | · | ·
O=C(N/N=C/c1ccc[nH]1)c1ccc(COc2cccc3cccnc23)cc1 | -16% | -89* | -4% | 1.8µM* | -47% | 2% | 18µM* | ? | 2.1µM* | 67%
CCOc1ccc(N(CC(=O)N/N=C/c2cc([N+](=O)[O-])ccc2Cl)S(C)(=O)=O)cc1 | ? | -11 | -15% | 7.9µM* | 23µM* | 0% | 15µM* | -3% | ? | 16%
Cc1c(C(=O)OC/C(O)=C(\C#N)c2nc3ccccc3[nH]2)oc2ccc(Br)cc12 | -26% | 34 | 2% | 1% | ? | -6% | · | · | · | ·
Cc1cccc(CS(=O)(=O)c2ncc(Cl)c(C(=O)NCc3ccc4c(c3)OCO4)n2)c1 | 2.9µM* | -96* | 4% | 7.9µM* | 4.6µM* | 14µM* | 5.8µM* | 13µM* | 2.9µM* | ?
CC(=O)c1cccc(N=Nc2c(C)[nH]c3ccccc23)c1 | ? | 0 | -2% | -6% | ? | -10% | · | · | · | ·
